# Columns and labels:
# Assay type in all cases: functional
# [1] = test system: Plasmodium falciparum; test: GSK_TCMDC: Inhibition of Plasmodium falciparum 3D7 in whole red blood cells, using parasite LDH activity as an index of growth. Test compounds present at 2uM
# [2] = test system: Plasmodium falciparum; test: GSK_TCMDC: Inhibition of Plasmodium falciparum Dd2 in whole red blood cells, using parasite LDH activity as an index of growth. Test compounds present at 2uM
# [3] = test system: HepG2; test: GSK_TCMDC: Percent inhibition of human HepG2 cell line. Test compounds present at 10uM.
Compound,Inhibition [1] [%],Inhibition [2] [%],Inhibition [3] [%]
COc1cc2c(cc1COc1ccccc1)CCN1Cc3cc(OC)c(OC)cc3CC21 (stereo not drawn),99,84,0
COc1cccc(NC(=O)c2cc([N+](=O)[O-])ccc2NC(=O)CN2CCc3ccccc3C2)c1,100,37,5
Clc1ccc(Nc2nc(-c3ccccn3)cs2)nc1,95,90,36
CCN(CC)CCCNc1c2ccccc2nc2ccccc12.Cl,100,0,17
Nc1cccc(CNCc2cccc(-c3cccc(-c4nc5cc(F)ccc5[nH]4)c3)c2)c1.O=C(O)C(F)(F)F,100,82,5
CC(C)CNCc1ccc(-c2ccccc2CN(C(=O)NCCc2ccccc2)C2CCN(Cc3ccccc3)CC2)cc1.O=C(O)C(F)(F)F,98,94,89
COc1cccc(CN2CCC(N3CCc4cc(NC(=O)c5cc(C)on5)ccc43)C2)c1OC (stereo not drawn),93,92,9
CC1(C)N=C(N)N=C(N)N1OCc1ccc2ccccc2c1,94,97,65
CCN(CC)CCNc1ccc(Nc2ccnc3cc4ccccc4cc23)cc1,100,99,36
Cc1nn(-c2ccccc2)nc1C(=O)N(Cc1ccc(-c2ccc(CNCCc3ccc(S(C)(=O)=O)cc3)cn2)cc1)C(C)CN(C)C.O=C(O)C(F)(F)F (stereo not drawn),100,87,25
CC(C)(CNCc1ccc(F)c(F)c1)c1nc(-c2ccnc(N)n2)c(-c2ccc(Cl)c(O)c2)[nH]1.Cl,99,79,41
CCCCNCc1ccc(-c2nc(CN(Cc3ccc(Cl)c(Cl)c3)C(=O)CN(C)C)cs2)cc1.O=C(O)C(F)(F)F,100,51,36
Cc1cc(-c2c[nH]c3ncc(-c4cccc5ncccc45)cc23)ccc1C(=O)O.O=C(O)C(F)(F)F,99,77,31
Cc1ccc(CON2C(=N)N=C(N)NC2(C)C)cc1C.Cl,92,88,64
N#Cc1cccc(C(=O)Nc2cccc(-c3ccc(C(=O)Nc4cccnc4)cc3)c2)c1,89,10,39
Cc1ccc2nc3sc(C(=O)NCCCN4CCC(N5CCCCC5)CC4)cc3cc2c1,100,71,11
CCOC(=O)c1nc(-c2cccc(F)c2)[nH]c1N.Cl,98,2,0
O=C(/C=C/c1ccc(Cl)c(Cl)c1)NCCCCCCN1CCN(C(=O)Nc2ccc(Cl)c(C(F)(F)F)c2)CC1,99,43,47
Cc1ccc2nc3ccccc3c(NCCN3CCN(C)CC3)c2c1.Cl,100,6,19
COc1ccc2nccc([C@@H](O)CN3CCC(NCCOc4c(C)cccc4F)CC3)c2c1.O=C(O)C(=O)O,100,95,4
O=C(NCCc1ccc(Cl)c(Cl)c1)[C@@H]1CCCN1C(=O)c1ccc(O)c(-c2cccc(C(F)(F)F)c2)c1,97,82,0
COC(=O)c1cccc(CNCc2ccc(-c3cccc(-c4nc5ccccc5[nH]4)c3)cc2)c1.O=C(O)C(F)(F)F,100,46,5
Cc1cccc(CN2CCCN(Cc3ccc(C(=O)Nc4ccc(C(C)(C)C)cc4)cc3)CC2)c1.O=C(O)C(F)(F)F,97,4,57

Compound,Inhibition [1] [%],Inhibition [2] [%],Inhibition [3] [%]
O=C(C1CC1)N1c2ccccc2CCc2ccccc21,98,57,40
CS(=O)(=O)c1ccc(CNCc2ccc(-c3ccc(-c4nc5cc(F)ccc5[nH]4)s3)cc2)cc1.O=C(O)C(F)(F)F,100,97,22
CN1CCN(CCCN(Cc2cccc(-c3cccc(CNCc4ccc5c(c4)OCO5)c3)c2)C(=O)CCC2CCCC2)CC1.O=C(O)C(F)(F)F,98,80,85
CN1CCCC(CN2CCN(Cc3cccc(-c4csc(-c5nc6ccccc6[nH]5)c4)c3)CC2)C1.O=C(O)C(F)(F)F (stereo not drawn),100,100,65
Cn1nccc1C(=O)NCCNCc1ccc(-c2ccc(-c3nc4cc(F)ccc4[nH]3)cc2)cc1.O=C(O)C(F)(F)F,100,98,28
N#Cc1ccc(C=Cc2nccc3c2[nH]c2ccccc23)cc1,97,28,33
CCCCCC(C)NC[C@@H](O)[C@H](Cc1ccccc1)NC(=O)c1cc(NCC)cc(N2CCCCS2(=O)=O)c1.Cl (stereo partly drawn),98,79,3
O=C(Nc1ccc2c(c1)CN(Cc1ccc(N3CCCC3)o1)CCC2)c1cncs1.O=CO,84,37,15
CNCCNCc1ccc(-c2ccc(-c3nc4cccc(C)c4[nH]3)s2)cc1.O=C(O)C(F)(F)F,97,26,16
COc1ccc(Nc2nc(NN=Cc3cc(Br)c(O)cc3O)nc(Nc3ccc([N+](=O)[O-])cc3)n2)cc1,97,23,30
O=C(NCC1CCN(Cc2ccc(F)cc2)C1)c1cc(-c2cccc(C(F)(F)F)c2)cs1.O=C(O)C(F)(F)F (stereo not drawn),93,18,38
CCOc1cc(C(=O)NCCN(C(C)C)C(C)C)ccc1-c1nc2cc(Cl)ccc2[nH]1,100,90,4
Cc1nc2nc(N)nc(N)c2c(C)c1Cc1cccc(C(N)=O)c1.Cl,91,0,59
CN(C(=O)/C=C/c1ccccc1F)C1CCN(CCCCCNC(=O)/C=C/c2ccc(Cl)c(Cl)c2)CC1,89,59,73
Cc1cc(Nc2ccccc2)nc(Nc2ccccc2)n1,96,74,0
CC[C@H](C)CNC(=O)c1cncc(-c2ccc(CN(C)C3CCN(C)CC3)cc2)c1.O=C(O)C(F)(F)F,100,97,0
COc1ccc2c(N/N=C/c3ccc([N+](=O)[O-])cc3)ccnc2c1,100,98,0
COCCOc1cc(C)c(C2CCN(CCCCNC(=O)c3ccc(NC(=O)c4ccc(Cl)cc4)cc3)CC2)cc1C,88,30,15
c1ccc(C2CCC(N3CCC(N4CCN(c5ccccc5)CC4)CC3)CC2)cc1 (stereo not drawn),97,34,6
Clc1ccc(-c2csc3ncnc(Cl)c23)cc1,94,95,0
Cc1cccc2nc(O)c([N+](=O)[O-])c(O)c12,95,0,0
CCCCCc1cnc2nc(N)nc(N)c2c1.O=S(=O)(O)CCO,82,6,72
CCN(CC)CCCC(C)Nc1c(-c2ccc(C)cc2)cnc2ccccc12 (stereo not drawn),85,65,8

# Source: ChEMBL document CHEMBL1157539, “Thousands of chemical starting points for antimalarial lead identification” (Nature, 2010)
